Assay outcomes (PubChem BioAssay)
Only some compounds are listed: those with a hit (about 19% of all), similar ones and a draw of the others.
TDP1 block: TDP1 (human) enzyme inhibition; actives 0.28% (n = 350,000); Q9NUW8; AID 485290; recombinant TDP1, AlphaScreen DNA substrate cleavage; Potency, µM (highest dose often 130 µM), for inactives: top-dose activity change, negative = inhibition, actives largely listed as inhibitors; further: nearly all actives have a fitted effect of over 40% in size
Target sequence (Q9NUW8 whole entry, looked up): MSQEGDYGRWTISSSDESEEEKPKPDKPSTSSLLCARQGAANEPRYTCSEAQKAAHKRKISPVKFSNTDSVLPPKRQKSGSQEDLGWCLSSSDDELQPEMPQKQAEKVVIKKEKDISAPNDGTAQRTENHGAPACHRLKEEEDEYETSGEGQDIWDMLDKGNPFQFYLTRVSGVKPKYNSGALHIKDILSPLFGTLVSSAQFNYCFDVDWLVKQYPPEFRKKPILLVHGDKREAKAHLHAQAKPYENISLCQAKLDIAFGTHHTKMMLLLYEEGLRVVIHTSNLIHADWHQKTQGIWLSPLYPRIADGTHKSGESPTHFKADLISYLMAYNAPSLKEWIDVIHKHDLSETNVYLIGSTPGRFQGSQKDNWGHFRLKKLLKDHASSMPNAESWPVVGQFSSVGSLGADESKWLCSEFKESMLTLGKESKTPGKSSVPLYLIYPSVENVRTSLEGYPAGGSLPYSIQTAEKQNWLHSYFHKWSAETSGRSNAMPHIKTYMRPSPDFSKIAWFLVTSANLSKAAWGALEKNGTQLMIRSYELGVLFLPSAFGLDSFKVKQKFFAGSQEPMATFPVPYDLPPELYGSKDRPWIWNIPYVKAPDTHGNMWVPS
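Compounds were preincubated with Tdp1 (1 nM final) for 15 min at room temperature before substrate (15 nM final) started a 5 min reaction; beads (10 ug/ml final) were then added for 10 min before AlphaScreen detection.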
TDP1 cell noCPT: qHTS for Inhibitors of human tyrosyl-DNA phosphodiesterase 1 (TDP1): qHTS in cells in absence of CPT | AID 686978, 2013 | actives 15% (n = 420,000) | Potency, µM (titrated, usually from 46.2 µM), without a hit: top-dose activity change, negative = growth inhibition, hits mostly inhibitors | DT40 Tdp1-/- hTDP1 cells, no CPT, ATP luminescence, 48 h; further: nearly all actives have a fitted effect of over 55% in size
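A cellular qHTS used chicken DT40 cells lacking endogenous Tdp1 but carrying stably transfected human TDP1. Compounds were applied without camptothecin, and cell growth kinetics were judged by ATP-dependent luminescence after ≥48 hr.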
RORgamma inh: blocks mouse ROR gamma transcriptional activity; P51450; Drosophila S2 Gal4-RORgamma UAS-luciferase reporter, 20 h; Potency, µM (highest dose often 53.6 µM), without a hit: top-dose activity change, negative = inhibition, usual class: inhibitors; actives 5.4% (n = 310,000); AID 2551; further: nearly all actives have a fitted effect of over 60% in size
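Compounds are pin-transferred onto Drosophila Schneider cells expressing a copper-inducible Gal4–ROR gamma transactivation domain fusion. After 1 hr, copper sulfate is added to 700 uM final; luciferase is read 20 hr later.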
Gal4-VP16 FLuc: counter-screen for ROR gamma inhibitors: Gal4-VP16 reporter; Drosophila S2 Gal4-VP16 UAS-luciferase, luminescence, 20 h; Potency, µM (series often up to 53.6 µM), for inactives: at the highest dose activity, negative = inhibition, most hits filed as inhibitors; actives 3.5% (n = 310,000); AID 2546;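 further: Gal4-VP16 expression switched on by copper sulfate through the metallothionein promoter; nearly all actives have a fitted effect of over 50% in size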
TDP1 cell CPT: growth inhibition of DT40 Tdp1-/-;hTDP1 cells with camptothecin (screen for TDP1 inhibitors); chicken DT40 Tdp1-/-;hTDP1 cells + 20 nM CPT, ATP luminescence, 48 h; Potency, µM (highest dose often 46.2 µM), for the others: at the top dose activity change, negative = growth inhibition, usual class: inhibitors; actives 12% (n = 420,000); AID 686979; further: nearly all actives have a fitted effect of over 55% in size
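Cell growth measured by CellTiter-Glo luminescence after a minimum 48 h, 37 C compound exposure with 20 nM CPT in Tdp1-knockout DT40 cells stably expressing hTDP1, seeded 400/well; qHTS titration format.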
Numbers without * were called inactive; ? = inconclusive; nt = not tested or not shown; [ ] = dose if it differs, or a comment. The call rests on the fitted dose curve; in most records, active means well fitted curve in the direction sought with a large enough effect; inconclusive means small, poorly fitted or top-dose-only effect, or another doubt; inactive means no such curve, though single readings can be large; an effect the other way counts as inactive or inconclusive. On the % scale 0 is the no-effect control and ±100 the full control effect; potency means the concentration at half of the fitted maximal effect.

SMILES	TDP1 block	TDP1 cell noCPT	RORgamma inh	Gal4-VP16 FLuc	TDP1 cell CPT
CC(C)C[C@H](NC(=O)c1nc[nH]c1C(=O)NCCCCCNC(=O)OC(C)(C)C)C(=O)OC(C)(C)C	12%	18µM*	3.2µM*	7.1µM*	?
CC1(Cc2ccccc2Cl)C(=O)Nc2ccc(OC(F)(F)F)cc21 (stereo not drawn)	nt	?	nt	nt	23µM*
COc1ccc(CN(C)C(=O)C(Cc2ccccc2)NC(=O)c2ccccc2)cc1F (stereo not drawn)	13%	13µM*	nt	nt	16µM*
CCC(=O)N1CCc2cc(CNS(=O)(=O)c3ccc(Cl)s3)ccc21	0%	16µM*	nt	nt	?
CCN(CCCCN1C(=O)c2ccccc2C1=O)c1ccc2c(c1)C(=O)N(C)C2=O	nt	18µM*	13%	2%	?
CN1CCN(C(=S)Nc2cc(S(=O)(=O)N3CCOCC3)ccc2Cl)CC1	0%	-16%	7%	7%	-3%
CC(C)CNC(=O)COC(=O)c1ccc(Cl)c(S(=O)(=O)N2CCc3ccccc32)c1	-3%	-5%	6%	-19%	-3%
CCC1(C)Cc2nc3[nH]c(=S)n(-c4ccc(C)cc4)c(=O)c3cc2CO1 (stereo not drawn)	-2%	?	1.3µM*	14µM*	-4%
NC(Cc1ccc(C(F)(F)F)cc1)c1csc(Nc2ncccn2)n1 (stereo not drawn)	nt	9.2µM*	nt	nt	9.2µM*
OC(c1ccccc1)c1nc(-c2ccc(F)c(Cl)c2)cs1 (stereo not drawn)	nt	-39%	nt	nt	16µM*
Cc1ccc(-c2nc(CSCC(=O)NCCN3CCN(Cc4ccccc4)CC3)c(C)o2)cc1	2%	21µM*	-35%	?	?
COc1ccc(-c2cccc(NS(=O)(=O)c3cc(C(F)(F)F)ccc3Cl)c2)nn1	4%	?	nt	nt	-30%
Cc1cc(C)c2c(N)c(C(=O)NCc3ccco3)sc2n1	0%	?	?	2%	0%
C/C(=N\NC(=O)c1nnn(-c2nonc2N)c1CN(C)c1ccccc1)c1ccccc1O	1%	6.5µM*	1.6µM*	4µM*	8.2µM*
CN1CCN(C2=C(NS(=O)(=O)c3cccs3)C(=O)c3ccccc3C2=O)CC1	nt	21µM*	-30%	-4%	16µM*
CCc1noc(C)c1C(=O)Nc1ccc(F)c(F)c1F	0%	14%	nt	nt	10%
COc1ccc(N(CC(=O)NCc2ccncc2)S(=O)(=O)c2ccccc2[N+](=O)[O-])c(OC)c1	2%	1%	4%	-11%	-2%
COc1ccccc1NS(=O)(=O)c1cccc(C(=O)N2CCCC2)c1	0%	19%	nt	nt	1%
CCCCNC(=O)c1ccc(CNS(=O)(=O)c2ccc(Br)cc2)cc1	-6%	1%	6%	-12%	-24%
Clc1ccc(/C=C/c2ccc3ccccc3n2)cc1Cl	nt	3.5µM*	nt	nt	6.3µM*
Cc1nc2ccc(NC(=O)c3ccc(S(=O)(=O)N(C)c4ccccc4)cc3)cc2s1	3%	23µM*	?	-30%	?
Cc1ccc(-n2c3c(c(=O)[nH]c2=O)C(NC(=O)c2ccccc2C)(C(F)(F)F)C(=O)N3)cc1 (stereo not drawn)	0%	23µM*	nt	nt	13µM*
CC1(c2ccc(F)cc2)OC(=O)c2c1ccc1ccccc21 (stereo not drawn)	nt	18µM*	nt	nt	?
Cc1cc(C)n(-c2ccc(C(=O)NCc3ccc(F)cc3)cc2)n1	5%	1%	18%	4%	-12%
CC1CCN(C(=O)c2c(NC(=O)c3ccccc3F)sc3c2CCC(C(C)(C)C)C3)CC1 (stereo not drawn)	nt	3%	nt	nt	-7%
SMILES	TDP1 block	TDP1 cell noCPT	RORgamma inh	Gal4-VP16 FLuc	TDP1 cell CPT
CC(C)C[C@H](N)c1cn([C@@H](Cc2ccc(O)cc2)C(=O)N2CCNCC2)nn1	6%	0%	-28%	8%	6%
Cc1ccc(-c2noc(-c3ccccc3C(=O)N3CCCC3)n2)cc1	1%	23µM*	?	16%	16µM*
O=C(O)c1cccc(-c2csc(C(O)c3ccc(F)c(F)c3)n2)c1 (stereo not drawn)	nt	5%	nt	nt	1%
Cc1ccc2nc(-c3ccc(NC(=O)CN4CCN(C(=O)c5ccco5)CC4)cc3)sc2c1	-12%	-17%	?	?	-3%
COc1ccc(OC(=O)c2cccc([N+](=O)[O-])c2)c(C(=O)/C=C/c2cccs2)c1	7%	?	-24%	15%	?
CC[C@]1(C(=O)OC)[C@H]2C(=O)N(C)C(=O)[C@H]2[C@H]2CN=C(SCc3ccc(Cl)cc3)N21	1%[56.1 µM]	?	nt	nt	?
Nc1cccc(-c2nc3cc(S(=O)(=O)c4ccc5oc(-c6cccc(N)c6)nc5c4)ccc3o2)c1	5%	?	4.5µM*	5µM*	8.2µM*
Cc1ccc(C2c3c(C)nn(-c4ccc([N+](=O)[O-])cc4)c3N=C3C(=O)Nc4ccccc4N32)cc1 (stereo not drawn)	5%	nt	2%	-12%	nt
CN=C(Nc1cc(C)nn1-c1ccccc1)c1ccc(F)cc1	2%	9%	0%	1%	6%
O=C(O)CCC(=O)c1ccc(-c2ccccc2)cc1	7%	5%	-13%	0%	7%
CCCOc1ccc(CNC(=S)NCc2ccc(OC(C)C)cc2)cc1	-3%	18µM*	7.1µM*	7.1µM*	?
CCCCNC(=O)c1[nH]c2ccccc2c1Sc1ccc(C)cc1	3%	-16%	nt	nt	?
Cc1cc(C)c(Cn2c3ccccc3c3cnn(CC(=O)N4CCCCC4)c(=O)c32)c(C)c1	0%	-23%	nt	nt	-23%
CC(=O)c1ccc(S(=O)(=O)NC2CC(=O)N(c3ccc(Cl)cc3)C2)cc1 (stereo not drawn)	nt	13µM*	nt	nt	?
Cn1c(C(C#N)C(=O)Cc2cccc3ccccc23)nc2ccccc21 (stereo not drawn)	6%	?	0.79µM*	?	?
